This passage reports PBM binding z-score results from the supplement of paper PMC6555819.

The subject of this assay is VDR:RXRa (NR concentration 270 nM, RXRa partner concentration 90 nM). In words: PBM binding z-score (relative to random genomic background probes); higher = stronger binding; sequences stand for … in GC…GCGATTGACAGCGTAGAATGAAGG
The protocol: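 Protein-binding microarray (Agilent 4x180K custom design, double-stranded 60-nt probes: 5' GC cap, 34-nt variable region, 24-nt constant primer region; full probe sequence given). Purified or IVT nuclear receptor:RXRα heterodimers (3:1 NR:RXRα, mostly 270:90 nM) or homodimers were incubated for 1 h in PBS with 2% milk and no ligand, then detected with Alexa488 antibodies. Fluorescence from o1-orientation probes (~5 replicates averaged) was converted to z-scores against 500 random hg19 background probes. Variable regions are seed direct-repeat (DR0–DR5) sites, all their single-nucleotide variants and half-site ablations.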
In the case of TTACCAAGGAGAAAGGTCGTTGATGCACGCCTTG, the PBM binding z-score worked out at 1.49.
Take ATCTCTAGGTAAGACTCAGTTGAGTGAAGAACGC: the PBM binding z-score was -0.0518.
As for CGAACCAGGGCATGAGTTGATAGCAAATGCCGAT, the PBM binding z-score stood at 0.253.
With CGAACTAGGTCAAGGGCAGTGAATCTCCGCACGC the figure was 1.4.
With CGTCCAAGGCCATAGGAGGTCAGTGAAGACAGAT the figure was 2.71; with GTACCAAGGTGAATAGGTGGTTGATGAGTAGGCG, -0.165.
As to ATATGTAGGTTAGCTCGGGTCATTCAGACTAGGC, the PBM binding z-score came out at 3.96.
Take GCGTGTAGATCAAGGTTAAGAAAGACTAAGCTAA: the PBM binding z-score was determined as 0.0899.
The sequence CCTAGCAGGCCAGGCTCACTCAAGCATTTCGCTT had a PBM binding z-score of -0.772.
For CACCCTAGGTCAGGGCCAGTATAGGAGGAACGTT, the PBM binding z-score amounted to 0.555.
As to ATATGTAGGGTACATCCGGGTCATTCAGGCTATG, the PBM binding z-score was 5.09.
TCTGCGAGGTCAACGATGGTCAGCTAATCTGCTA gave a PBM binding z-score of 5.38.
AGAATGAGGTTATACGTAGATCGGGGAAGAAAGT displayed a PBM binding z-score of 1.43.
With CAGACTAGGTCAAGGTCAAAGTCGGTTTGTGCCA, the PBM binding z-score was determined as 5.15.
With CTACCAAGGTGAACAAGGCCGTTGATTACTATTC, the PBM binding z-score came out at 3.58.
In turn, CCGACTGGGGCATAGGTTACCATACTCAGTACGA returned a PBM binding z-score of -0.0526.
In turn, TCTGGTAGATCAAGCAGGTTAAGAAAGCCTGAGT registered a PBM binding z-score of 0.122.
The figure for TCATATAGTTAAAGGTGAAAGTCGAACGATATGA is 1.2; for ATCGAAAGGTCGAAGGTGAATATACCCACCCGAA it is 3.08.
CCGGCTGGGGCAAAGGTTACCATACTCAGTACGA yielded a PBM binding z-score of 1.58.
Sequence TCTACTAGTTGAAGGGCAACCGACGAGTCCGTTT displayed a PBM binding z-score of 0.635.
TCTCGGAGGACACGAAGGTCAGGGCTTTCCAGAG returned a PBM binding z-score of 2.24.
With TAGCCTAGGTCATTGGGCCCGTATAGTACGCATC the figure was 2.74; with GGAACGAGGGCAACGTTGATAGCATCTGTCGACG, 0.229; with TTACCAAGGTGAGCTAAGGTCGTTGATCCAACTC, 3.13.
The figure for ATACTAAGGTGATCGTGAGGTCGTTGATACTAAC is 3.72; for TGAATGAGGTTATACGATCAGGGAACGTTGCAAA it is 0.918.
With ATCTGTAGGTAAGACTCAGTTCAGTGAAGAACGC the figure was 0.82; with ACAGACAGGTCATGAAGGTAACTCAGGCTATCAT, 4.55; with TCTCGGAGGACACGCAAGGTCAGAGCTCGACATC, 2.45.
As for GCGACTGGGGCATCAGCGGGTTACCATAACTTAA, the PBM binding z-score was -0.262.
TGAATGCGGTTAAAGATCAGGGAACGTGGCGTCG displayed a PBM binding z-score of -0.54.
For the sequence GCTACCAGGCCATTTGGGTCACTCAATGACGGGC, the PBM binding z-score was 1.36.
With AGTCAAGGTTCACTAGGTAACGTAAGATTCAGCT the figure was 3.27; with TCGAGTCGGTTAGGGGCATTCAGAATGGCGTCGA, 0.541.
ACTAGCAGGCCAAGTTTAGGTCACTCAAACAAAG had a PBM binding z-score of 0.781.
As to TTACCAAGGTGAAGGACGTTGATCCCTCTGTAGA, the PBM binding z-score amounted to 0.111.
Sequence TCTTGTAGATTAAAGGTTAAGAAAGCCGAAGCCT had a PBM binding z-score of 1.09.
With TCATATAGGTAAACAGGTGAAAGCCCGTAAGTTA, the PBM binding z-score was 1.15.
Sequence CCAGAGAGGTGAGAAGGTAACTCAGCCTCGATTA gave a PBM binding z-score of 0.23.
